Compound activity as filed in PubChem BioAssay.
In the library only some 2.4% were active in any assay of this set; here they are far more common.
Pol eta inh: inhibitors of human DNA polymerase eta; Potency, µM (doses to about 114 µM), without a hit: at the top dose activity change, negative = inhibition, hits mostly inhibitors; hit rate 1.2% among 390,000; AID 588591; Q9Y253; recombinant Pol eta, fluorescent DNA replication assay; also: % is scaled to controls: 0 for no effect and ±100 for the full control effect
Target sequence (Q9Y253 whole entry, looked up): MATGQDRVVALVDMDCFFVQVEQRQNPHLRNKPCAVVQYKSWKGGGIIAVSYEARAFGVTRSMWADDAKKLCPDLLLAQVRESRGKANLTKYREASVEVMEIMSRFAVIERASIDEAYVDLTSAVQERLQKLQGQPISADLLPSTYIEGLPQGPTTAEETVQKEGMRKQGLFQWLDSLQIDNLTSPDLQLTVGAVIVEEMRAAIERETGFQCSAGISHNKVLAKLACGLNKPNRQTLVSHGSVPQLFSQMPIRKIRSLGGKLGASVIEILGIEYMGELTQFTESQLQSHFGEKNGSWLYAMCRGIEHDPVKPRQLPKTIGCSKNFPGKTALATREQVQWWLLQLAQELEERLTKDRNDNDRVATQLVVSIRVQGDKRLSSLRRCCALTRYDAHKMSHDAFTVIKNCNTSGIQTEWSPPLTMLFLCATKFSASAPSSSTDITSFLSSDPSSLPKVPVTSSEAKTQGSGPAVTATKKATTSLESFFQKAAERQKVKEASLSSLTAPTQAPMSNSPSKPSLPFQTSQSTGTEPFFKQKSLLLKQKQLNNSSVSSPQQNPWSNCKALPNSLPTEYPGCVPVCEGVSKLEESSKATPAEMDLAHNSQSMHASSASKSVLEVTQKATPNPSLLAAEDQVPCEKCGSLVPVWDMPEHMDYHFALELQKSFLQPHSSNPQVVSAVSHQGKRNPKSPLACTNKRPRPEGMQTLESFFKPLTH
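Fluorescent replication assay: 50 nM final substrate added after a 15 min room-temperature compound preincubation with 10 nM enzyme. Signal taken at 0 min and again at 10 min.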
Pol iota inh: DNA polymerase iota (human) inhibition; Potency, µM (doses to about 115 µM), for the others: top-dose activity, negative = inhibition, actives largely listed as inhibitors; AID 588590; Pol iota fluorescent replication assay, 10 min; hit rate 1% among 390,000; Q9UNA4
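Pol iota at 10 nM preincubated 15 min with compounds at room temperature; reaction started with fluorescent substrate, 50 nM final. Fluorescence read kinetically at 0 and 10 min; buffer-only wells as negative control.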
POLK inh: inhibitors of human DNA polymerase kappa; AID 588579; purified Pol kappa, fluorescent DNA synthesis assay, 10 min; hit rate 0.53% among 400,000; Potency, µM (titrated, usually from 107 µM), for inactives: at the highest dose activity, negative = inhibition, most hits filed as inhibitors; Q9UBT6; also: % is scaled to controls: 0 for no effect and ±100 for the full control effect
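Kinetic fluorescence readout at 0 and 10 min followed reaction start with substrate at 50 nM final. Beforehand, enzyme (10 nM Pol kappa) stood 15 min with compound at room temperature; buffer-only wells were negative controls.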
FEN1 inhibitor: blocks human flap endonuclease 1. P39748. hit rate 0.35% among 390,000. Potency, µM (titrated, usually from 114 µM), without a hit: at the highest dose activity change, negative = inhibition, usual class: inhibitors. Recombinant FEN1 flap cleavage, fluorescence, 15 min; also: % is scaled to controls: 0 for no effect and ±100 for the full control effect; nearly all actives have a fitted effect of over 65% in size
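Nuclease activity of 10 nM FEN1 was measured after 15 min of room-temperature exposure to titrated compounds, by adding 50 nM flap substrate and reading plates at 0 and 15 min.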
Pol beta inh: inhibitors of human DNA polymerase beta. P06746. Pol beta primer extension/strand displacement, fluorescence kinetic. Potency, µM (doses to about 114 µM), without a hit: at the top dose activity change, negative = inhibition, actives largely listed as inhibitors. hit rate 1.3% among 340,000; also: % is scaled to controls: 0 for no effect and ±100 for the full control effect
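Kinetic readout of DNA synthesis with strand displacement by Pol beta. Compound and 10 nM enzyme sit 15 min at room temperature; 50 nM substrate starts the reaction, read immediately and at 10 min.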
WRN helicase inh: blocks human WRN helicase; Q14191; WRN helicase unwinding, fluorescent forked duplex, kinetic; Potency, µM (top dose mostly 114 µM), inactives show top-dose activity change, negative = inhibition, usual class: inhibitors; hit rate 0.46% among 360,000; also: % is scaled to controls: 0 for no effect and ±100 for the full control effect; nearly all actives have a fitted effect of over 55% in size
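Fluorescence dequenching readout, ex 525 nm/em 598 nm, kinetic mode: forked duplex DNA (100 nM final) with adjacent fluorophore and quencher unwound by WRN (20 nM final) with 2 mM ATP. Compound preincubation 15 min, room temperature.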
Numbers without * were called inactive; ? = inconclusive; . = no result given; [ ] = another dose, or the depositor's remark. Calls follow the shape of the dose curve; as a rule, active = well fitted curve in the direction sought with a large enough effect; inconclusive = small, poorly fitted or top-dose-only effect, or another doubt; inactive = no such curve, though single readings can be large; an effect the other way counts as inactive or inconclusive. Potency is read from the fitted curve at half-maximal effect.

SMILES	Pol eta inh	Pol iota inh	POLK inh	FEN1 inhibitor	Pol beta inh	WRN helicase inh
O=c1c2nncn2ccn1-c1ccc(F)c(F)c1	-23%	-4%	-25%	10%	32µM*	.
c1ccc(-c2cc3c(-n4cccc4)ncnc3o2)cc1	?	79µM*	?	?	-11%	?
Nc1ccc(C(=O)OCC(=O)Nc2cccc(S(=O)(=O)NC3=NCCCCC3)c2)cc1[N+](=O)[O-]	-9%	65%	-3%	1%	.	-20%
CC(C)Oc1cccc(C(=O)N/N=C/c2ccoc2)c1	-8%	2%	-9%	-3%	-2%	-4%
O=C(O)c1ccc(N/N=C/c2cc3cc4c(cc3nc2Cl)OCCO4)cc1	45µM*	?	-28%	?	-12%	-25%
CC(=O)c1ccc(S(=O)(=O)N2CCNC(=O)C2)cc1	22µM*	?	-25%	1%	.	2%[11.6 µM]
CC(=O)c1c(C)nc(-c2ccc(Cl)cc2)nc1N=CN(C)C	-15%	-1%	-16%	-4%	35µM*	6%
CCC(=O)Nc1ccc(S(=O)(=O)NCc2cccn2Cc2cccc(C)c2)cc1	-18%	89µM*	-11%[60.1 µM]	-21%	25%	.
Cc1cc(NC(=O)CSCC(=O)N(c2ccc(F)cc2)C(C(=O)NC2CCCCC2)c2ccc(O)c(O)c2)no1 (stereo unspecified)	?	?	-19%	-11%	20µM*	0%
Cc1nnc(N/N=C\c2ccc(-c3ccccc3[N+](=O)[O-])o2)n1N	-10%	4µM*	-18%	-14%	3%	3%[11.6 µM]
Oc1cccc(CN2CCOCC2)c1O	2%	20µM*	28µM*	?	.	?
CCOC(=O)N1CCN(/[N+]([O-])=N/OCOC)CC1	.	24%	8%	19%	.	.
CNc1ccc(-c2nc3ccccc3s2)cc1	.	.	-20%[60.1 µM]	.	.	.
COc1ccccc1CNS(=O)(=O)c1cc(C(=O)Nc2cccc(C(F)(F)F)c2)ccc1F	0%	-8%	-10%[60.1 µM]	-21%	26%	.
CCC(C(=O)Nc1cccc(C#N)c1)n1nc(-c2ccccc2)ccc1=O (stereo unspecified)	-12%	8%	-13%	1%	4%	.
CN(C)c1ccc(/C=C2\C(=N)N3N=C(CC(=O)N4CCCCC4)SC3=NC2=O)cc1	?	50µM*	?	-1%	?	?
O=C(Nc1ccccc1C(=O)OCc1cc(=O)n2ccsc2n1)c1cccc(F)c1	-5%	17%	-9%[60.1 µM]	14%	7%	.
COc1ccc(C2C(C(C)=O)=C(C)N=c3s/c(=C/c4ccc5c(c4)OCO5)c(=O)n32)cc1 (stereo unspecified)	.	.	.	.	11µM*	.
COc1cccc(C2c3c(-c4ccccc4O)n[nH]c3C(=O)N2CCc2ccc(OC)c(OC)c2)c1 (stereo unspecified)	-19%	-8%	-4%	-16%	5%	.
CCC(=O)N1c2ccccc2CC1C(=O)NCc1ccc(CC)cc1 (stereo unspecified)	6%	9%	1%[60.1 µM]	4%	-14%	.
O=c1oc2cc(O)ccc2c2ccccc12	?	6%	-21%	-23%	0%	-4%
O=C1NC(c2ccccc2)=N/C1=C/c1ccco1	-14%	5%	?	-5%	28µM*	-27%
CCOC(=O)C1CCN(c2cc3c(cc2NC(=O)c2ccc(OC)c(OC)c2)n(C)c(=O)n3C)CC1	50µM*	30%	-8%	-20%	61%	-15%[11.6 µM]
Cc1ccc(CN2CC(C(=O)Nc3cc(S(C)(=O)=O)ccc3Cl)CC2=O)cc1 (stereo unspecified)	?	-10%	-17%	-7%	14µM*	-3%[57.1 µM]
O=C1C=CC(=O)N1c1cccc(-c2ccccc2)c1	?	?	-15%	1%	0%	32µM*
SMILES	Pol eta inh	Pol iota inh	POLK inh	FEN1 inhibitor	Pol beta inh	WRN helicase inh
CC(C)[C@H](NC(=O)OCc1ccccc1)C(=O)OCC(=O)NCc1ccco1	50µM*	16µM*	-25%	18%	.	-28%
CCCCOC(=O)C1=C(C)NC(=O)NC1c1ccccc1 (stereo unspecified)	-5%	-11%	-9%	-10%	1%	-7%
CN(C)S(=O)(=O)c1ccc(C(=O)OCC(=O)c2csc(N3CCCCC3)n2)cc1	79µM*	?	-37%	0%	.	1%[11.6 µM]
O=C(N/N=C/c1ccc2ccccc2c1)c1ccc(COc2ccc3c(c2)CCC3)o1	10µM*	2%	-3%	?	35µM*	?
Cc1nn(-c2ccc(Cl)cc2)c(=O)c2ccccc12	-12%	-3%	-8%	-8%	0%	-2%
CC(=O)c1ccc(S(=O)(=O)N2CCN(C(C)=O)CC2)cc1	22µM*	110%	-14%	0%	-29%	19%
CCC(=O)N/N=C/c1ccc(-c2ccc([N+](=O)[O-])cc2)o1	-8%	-6%	-8%	-14%	?	4%
COc1cc(N)c(Cl)cc1C(=O)OCCN1CCCCC1	1%[57.1 µM]	3%[58.9 µM]	3%[60.1 µM]	11µM*	2%[57.1 µM]	.
CCOc1cc(/C=C/c2cccc[n+]2C)ccc1OCC(=O)Nc1ccc(C)cc1	-20%	?	?	-5%	13µM*	0%
CC(C)(C)n1ncc2c(=O)n(Cc3cccc(OC(F)(F)F)c3)cnc21	.	11%	-1%	-1%	.	.
Cc1ccc(C(=O)c2ccc([N+](=O)[O-])cc2)cc1	-12%	34%	3%	4%	-9%	17%
CCOC(=O)C1Nc2ccc(C(=O)O)cc2C2C=CCC12 (stereo unspecified)	2.8µM*	?	10µM*	20µM*	16µM*	28µM*
O=C(COC(=O)c1ccc(F)cc1F)Nc1cccnc1Cl	-5%	1%	0%	19%	.	-1%
O=C(O)COc1c(-c2ccco2)oc2ccccc2c1=O	-5%	?	-23%	3%	40µM*	-9%
CN1C(=O)c2ccccc2Sc2ccc(NC(=O)Cc3c(F)cccc3Cl)cc21	-15%	?	-10%[60.1 µM]	-15%	20µM*	.
CCN(CC)S(=O)(=O)c1cc(NC(=O)CSc2nnc(N)s2)ccc1C	-5%	-3%	-4%	-2%	.	-5%
Oc1c(Cl)cc(Cl)cc1Sc1cc(Cl)cc(Cl)c1O	.	.	?	.	22µM*	.
COc1ccc(F)cc1S(=O)(=O)NCCc1sc2nc(-c3ccc(F)cc3)nn2c1C	-22%	31%	-11%[60.1 µM]	-15%	-1%	.
